# Bioassay records (PubChem BioAssay)
# TDP-43 yeast inh = inhibitors of TDP-43 toxicity in yeast; 410,000 compounds, 1.8% hits; Potency, µM (top dose mostly 46.1 µM), for inactives: at the highest dose growth rescue (activation), hits mostly activators; TDP-43 expressing yeast growth rescue, BacTiter-Glo, 24 h; note: potency is the fitted concentration of half-maximal effect; % of control where 0% means no effect; nearly all actives have a fitted effect of over 50% in size
#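 In this qHTS, compounds that restore growth of yeast expressing TDP-43 appear as activators. Cells (OD600=0.02, galactose medium, raffinose-pregrown) are incubated with compound 24 hr at 30 deg C and growth is quantified by BacTiter-Glo.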
# LDHA inh = blocks human lactate dehydrogenase A | P00338 | purified LDHA, NADH/diaphorase-resazurin fluorescence; active compounds read low | activity change, % (values are at about 110 or 230 µM) | 480,000 compounds, 0.15% hits | AID 1347041; in the data active = activity change below about -30%; inconclusive = mostly about -25% to -30%;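 note: plate controls were DMSO wells for no effect and wells without enzyme for full effect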
#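 Remaining NADH was detected by diaphorase (0.133 mg/mL) converting 37 µM resazurin to fluorescent resorufin, read at 0 and 20 minutes. The preceding 5-minute room-temperature reaction used 2 nM LDHA, 0.2 mM sodium pyruvate and 0.06 mM NADH at pH 7.4.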
# Abeta yeast res = compounds reversing amyloid beta toxicity in yeast | yeast expressing A-beta42, growth rescue, OD600, 48 h; response scale: 0% DMSO, 100% iron-clioquinol control | Potency, µM (series often up to 46.1 µM), most hits filed as activators | 410,000 compounds, 0.063% hits | AID 1347071; note: potency is the fitted concentration of half-maximal effect; nearly all actives have a fitted effect of over 55% in size
#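 Growth rescue measured by 600 nm absorbance after 48 h yeast culture at 30 C with compound. Values normalized between DMSO and an equimolar ferric chloride plus clioquinol control.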
# aSyn rescue = inhibitors of alpha-synuclein toxicity in yeast; Yeast expressing alpha-synuclein, growth rescue, BacTiter-Glo, 24 h; Potency, µM (top dose mostly 46.1 µM), inactives show at the top dose growth rescue (activation), usual class: activators; 370,000 compounds, 0.14% hits; AID 652106; note: potency is the fitted concentration of half-maximal effect; % of control where 0% means no effect; nearly all actives have a fitted effect of over 65% in size
#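 Readout is rescue of growth in alpha-synuclein-expressing yeast, so inhibitors of toxicity appear as activators. Growth after 24 hr at 30 deg C in galactose medium is quantified by luminescence.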
# mIDH1 inhibitor = inhibitors of human mutant IDH1 R132H. O75874. IDH1-R132H enzyme, NADPH consumption, diaphorase/resazurin fluorescence. Potency, µM (titrated, usually from 76.6 µM), for the others: top-dose activity change, negative = inhibition, most hits filed as inhibitors. 390,000 compounds, 0.093% hits. AID 602179; note: potency is the fitted concentration of half-maximal effect; % is set by controls: 0 for no effect and ±100 for the full control effect; nearly all actives have a fitted effect of over 65% in size
# Target sequence (O75874 whole entry R132H, stated change not applied): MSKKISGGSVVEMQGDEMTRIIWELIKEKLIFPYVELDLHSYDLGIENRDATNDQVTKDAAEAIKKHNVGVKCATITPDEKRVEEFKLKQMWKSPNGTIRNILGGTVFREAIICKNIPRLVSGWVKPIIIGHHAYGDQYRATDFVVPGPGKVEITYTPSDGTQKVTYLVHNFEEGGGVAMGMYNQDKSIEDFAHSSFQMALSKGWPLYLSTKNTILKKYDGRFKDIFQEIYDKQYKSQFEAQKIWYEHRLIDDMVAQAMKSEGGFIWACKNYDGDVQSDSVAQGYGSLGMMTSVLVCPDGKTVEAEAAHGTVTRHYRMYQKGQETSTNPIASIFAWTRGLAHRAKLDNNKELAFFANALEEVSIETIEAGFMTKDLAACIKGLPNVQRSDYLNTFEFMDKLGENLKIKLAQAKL
#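 IDH1-R132H (0.5 ug/mL) preincubated 30 min with compound, then NADPH (0.016 mM) and alpha-KG (2 mM) added; 80 min at RT, pH 7.5. Remaining NADPH coupled via diaphorase/resazurin to fluorescence (540/590 nm); concentration-response curves normalized to no-enzyme control.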
# FUS suppressor = rescues growth of FUS-expressing yeast; S. cerevisiae FUS-expressing, growth rescue, OD600, 24 h; Potency, µM (highest dose often 76.6 µM), hits mostly activators; 390,000 compounds, 0.24% hits; AID 1347120;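 note: potency is the fitted concentration of half-maximal effect; plate controls were DMSO vehicle for no effect and reference control for full effect; nearly all actives have a fitted effect of over 55% in size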
#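 Steps: raffinose overnight preculture; dilution to OD 0.005 in 2% galactose minimal medium; compound addition (concentration series); 24hr at 30C, 99% humidity; absorbance read at 600 nm.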
# An asterisk follows results filed as active; i = inactive; ? = inconclusive; · = no result given; [ ] = another dose, or the depositor's remark. Only some compounds are listed: those with a hit (about 2% of all), similar ones and a draw of the others. Unless noted, calls come from the whole dose curve; as a rule, active = well fitted curve in the direction sought with a large enough effect; inconclusive = small, poorly fitted or top-dose-only effect, or another doubt; inactive = no such curve, though single readings can be large; an effect the other way counts as inactive or inconclusive.
SMILES,TDP-43 yeast inh,LDHA inh,Abeta yeast res,aSyn rescue,mIDH1 inhibitor,FUS suppressor
O=CC1=Cc2c(ccc3ccccc23)OC1,·,17,·,·,·,·
Brc1c(CSc2nc3ccccc3o2)nc2ncccn12,13µM*,-4,i,9%,8%,i
Cc1c(C(=O)c2ccccc2C(=O)O)sc2ccccc12,11µM*,-5,i,1%,2%,i
O=C(Cc1ccc(S(=O)(=O)N2CCOCC2)s1)N1CCN(S(=O)(=O)c2ccccc2[N+](=O)[O-])CC1,3%,-3,i,0%,7%,22µM*
Fc1ccc(NC(=S)NC2CCCCCC2)cc1,·,5,·,·,·,·
COc1ccc(C(=O)/C=C/c2ccc(Br)cc2)cc1CSCC(=O)O,·,8,·,·,·,·
COc1ccc(CC(=O)Nc2cccc(SC)c2)cc1,13µM*,2,i,0%,1%,·
O=Cc1cc(O)c(Br)cc1Br,·,-12,·,·,·,·
CCCn1c(-c2ccc(OCC#N)c(OC)c2)nc2c1c(=O)[nH]c(=O)n2Cc1ccccc1,·,-19,·,·,·,·
N/C(=N\OC(=O)c1ccccc1)c1cccnc1,16%,-10,i,-8%,0%,i
COc1ccc(C)cc1NC(=O)COC(=O)c1ccc([N+](=O)[O-])o1,11µM*,-5,i,2%,-3%,i
O=C(Nc1cccc(C(F)(F)F)c1)C1Cc2c(-c3ccccc3)ccnc2O1 (configuration not stated),35µM*,-16,?,?,·,i
C/C=C/c1cc(OC)c2c(c1)[C@H](C)[C@@H](c1ccc(O)c(OC)c1)O2,28%,3,i,7.9µM*,-4%,i
CNc1ncc(C(=O)c2ccc(Cl)cc2)s1,10µM*,-10,i,-3%,-8%,i
COc1ccc(OCc2ccc(C(=O)O)cc2)cc1,14µM*,3,i,6%,3%,i
CC(=O)Nc1ccc(Nc2cc(C)nc3c(-c4ccc(Cl)cc4)cnn23)cc1,3.2µM*,4,i,0%,5%,·
CC(=O)Nc1cccc(OCCCOc2cccc([N+](=O)[O-])c2)c1,13µM*,1,i,-7%,10%,·
CCCCc1cc(=O)oc2c(C)c(OCC(=O)N3CCCC3)ccc12,11%,-5,i,6%,-3%,·
O=C(CCOc1ccccc1)Nc1nnc(-c2ccc3c(c2)OCCO3)o1,-8%,-3,i,1%,-1%,i
Cc1ccc(OCC(=O)Nc2ccc(F)cc2)c([N+](=O)[O-])n1,10%[9.22 µM],-6,i,7%,-4%,i
Nc1c(Nc2ccccc2)c2ccccc2oc1=O,?,-4,i,18µM*,-1%,i
O=C(NC1CCCCCC1)c1ccc(CS(=O)(=O)Cc2ccccc2F)o1,1%,-1,i,3%,-11%,i
Cc1ccc(C)c2sc(N3CCN(C(=O)C(C)(C)C)CC3)nc12,35µM*,-2,i,·,-3%,i
N/C(=N\OC(=O)CCCOc1ccc(Cl)cc1Cl)c1ccncc1,?,-6,i,21%,9%,i
COc1ccc(C(C#N)=Cc2ccccc2OC)cc1,20µM*,-1,i,-9%,10%,i
SMILES,TDP-43 yeast inh,LDHA inh,Abeta yeast res,aSyn rescue,mIDH1 inhibitor,FUS suppressor
CC(C)N1CCc2c(sc(N)c2-c2nc3ccccc3s2)C1,·,5,·,·,·,·
Cc1ccc(NC(=O)CN2CCN(c3ccc(C(F)(F)F)cn3)CC2)c(F)c1,·,5,·,·,·,·
CC(=O)c1ccc(NC(=O)c2nc(-c3ccccc3)n(-c3ccc(Cl)cc3)n2)cc1,7.9µM*,-7,i,·,1%,i
CCOc1ccc(Nc2nc(N)c(C(=O)c3ccccc3Cl)s2)cc1,35µM*,-6,i,·,-24%,i
O=C(NCc1cccc(Cl)c1)c1cc(COc2ccc3ncccc3c2)on1,14µM*,-2,i,-11%,0%,i
N#CC(c1ccccc1)C(CC(=NO)c1ccccc1)c1ccccc1 (configuration not stated),18µM*,-1,i,?,-1%,i
CCOC(=O)NC(=O)CSc1nc(-c2ccc(C)c(C)c2)cn1-c1ccccc1,35µM*,-4,i,0%,2%,i
O=C(CCC(=O)OCc1ccc(Br)cc1)Nc1ccccc1,7.1µM*,-2,i,4%,4%,i
c1ccc(-c2nc3c4ccccc4ccn3c2Cc2ccsc2)cc1,11%,-5,i,-2%,·,i
ON=C1c2ccccc2-c2ccc(Br)cc21,3.2µM*,-4,i,-8%,1%,·
O=C(Cn1c(=O)cnc2ccccc21)Nc1cc(Cl)ccc1N1CCOCC1,13µM*,7,i,-1%,4%,i
O=C(c1ccc(N2C(=O)c3ccccc3C2=O)cc1)N1CCN(S(=O)(=O)c2ccccc2F)CC1,?,-6,i,3%,-5%,28µM*
O=C1C2C3C=CC(C3=C(c3ccccc3)c3ccccc3)C2C(=O)N1CCO (configuration not stated),20µM*,-2,i,15%,1%,i
CCOc1ccc(Nc2ncnc3onc(-c4ccc(Cl)cc4)c23)cc1,22µM*,-1,i,·,-7%,i
O/N=C1\CCCc2c1[nH]c1ccc(OCc3ccccc3)cc21,·,1,·,·,·,·
C/C(=N\NC(=O)c1c[nH]c2ccccc12)c1ccccn1,8%,-2,i,-4%,3%,i
Cc1ccc(S(=O)(=O)NCc2c(Cl)cccc2Oc2ccccc2)cc1,20µM*,-5,i,6%,2%,i
C/C=C\C=C\C(=O)Nc1cccc(C2=NOC3(C2)C[C@@H](C(N)=O)N(C(=O)C(c2ccccc2)c2ccccc2)C3)c1 (some centres not stated),8%,2,i,4%,1%,32µM*
Cc1cccc(-c2ocnc2C(=O)Nc2ccccc2C)c1,·,-6,·,·,·,·
CCCn1c(=O)[nH]c(=O)c2c1nc(-c1ccc(OC)c(C)c1)n2CCOC,·,3,·,·,·,·
CCOC(=O)c1c(NC(=O)CN2CCOCC2)sc2c1CCCC2=O,10%,0,i,0%,-5%,i
